Results from PubChem BioAssay AID1851 (National Center for Advancing Translational Sciences (NCATS), 2009).
Several values for one entry are separate records, joined by “and”; a condition that tells them apart may be missing. Equal values may be shown once. Hit rate of the full screen: of about 16,000 compounds, about 5,100 (32%) were called active. Roughly 25% stayed inconclusive and do not appear here. The list shows a part of the results. Values without a mark were called inactive. Calls come from the whole dose curve; as a rule, active = well fitted curve in the direction sought with a large enough effect; inconclusive = small, poorly fitted or top-dose-only effect, or effect the other way; inactive = no such curve, though single readings can be large or run the other way.

Target: Cytochrome P450 3A4 (Homo sapiens) (UniProt P08684)
Sequence (P08684 whole entry, looked up): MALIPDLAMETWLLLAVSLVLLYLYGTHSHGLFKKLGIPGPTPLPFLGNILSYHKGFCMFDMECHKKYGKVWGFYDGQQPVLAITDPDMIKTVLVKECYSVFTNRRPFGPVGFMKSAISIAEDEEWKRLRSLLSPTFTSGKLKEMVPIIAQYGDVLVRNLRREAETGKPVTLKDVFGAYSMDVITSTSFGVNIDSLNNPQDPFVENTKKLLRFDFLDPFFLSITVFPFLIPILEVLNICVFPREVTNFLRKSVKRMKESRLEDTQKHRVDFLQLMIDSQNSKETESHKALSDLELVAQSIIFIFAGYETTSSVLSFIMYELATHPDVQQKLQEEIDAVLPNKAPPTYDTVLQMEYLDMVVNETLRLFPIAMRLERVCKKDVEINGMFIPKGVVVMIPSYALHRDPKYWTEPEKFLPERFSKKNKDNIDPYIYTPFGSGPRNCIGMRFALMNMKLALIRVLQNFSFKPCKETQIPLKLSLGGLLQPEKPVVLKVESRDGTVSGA
Experiment: Cytochrome panel assay with activity outcomes
Settings: recombinant CYP, pro-luciferin dealkylation, luminescence, p450-cyp3a4; series mostly up to 57.1 µM; activity, negative = inhibition: at the top concentration
% is set by controls: 0 for no effect and ±100 for the full control effect.

Row | Compound | activity, negative = inhibition | AC50
1 | CC(C)(C)c1cc2c(O)c(c1)Cc1cc(C(C)(C)C)cc(c1O)Cc1cc(C(C)(C)C)cc(c1O)Cc1cc(C(C)(C)C)cc(c1O)Cc1cc(C(C)(C)C)cc(c1O)Cc1cc(C(C)(C)C)cc(c1O)Cc1cc(C(C)(C)C)cc(c1O)Cc1cc(C(C)(C)C)cc(c1O)C2 | -24.5% [at 11.4 µM] | 
2 | c1ccc(CNc2ncncc2-c2ccc3c(c2)OCO3)cc1 |  | 0.501 µM (active)
3 | COCCNc1ncnc2ccc(-c3ccccc3C(F)(F)F)cc12 |  | 15.8 µM (active)
4 | CCOC(=O)c1sc(NC(=O)CSc2nc(C)cc(C)c2C#N)c(C#N)c1C | -17.1% [at 2.29 µM] | 
5 | CCC(=O)c1ccc2c(c1)N(CCCN(C)C)c1ccccc1S2 | -19.6% | 
6 | O=C(O)/C=C\C(=O)N1Cc2cc3ccccc3nc2C1 | -8.05% [at 11.4 µM] | 
7 | COc1ccc(-c2noc(C3CCCN(C(=O)c4ccccc4OC)C3)n2)cc1OC (stereo unspecified) |  | 5.01 µM (active)
8 | CN1CCc2c(sc3c2c(=O)n(-c2ccccc2)c2nncn32)C1 | 23.3% | 
9 | COCCNc1ncnc2ccc(-c3ccc(N(C)C)cc3)cc12 |  | 7.94 µM (active)
10 | O=C(CSc1nc2ccccc2c(=O)n1NC(=O)Cc1ccccc1)NCc1ccccc1Cl |  | 5.62 µM (active)
11 | O=C(c1ccncc1)N1CCC2(CC1)CN(c1ncccn1)C2 | -26.6% | 
12 | CN1CCN(c2ncc3nc(-c4cc(F)cc(F)c4)c(=O)n(CCc4ccccc4)c3n2)CC1 |  | 25.1 µM (active)
13 | Cc1noc(C)c1C(=O)N1CCC2(CCCN(C(=O)NC(C)C)C2)CC1 | -6.25% | 
14 | O=C(c1cc(-c2ccco2)on1)N1CCOCC1 | -7.73% | 
15 | O=C(O)c1ccccc1NCn1c(=S)sc2ccccc21 | -19.2% [at 11.4 µM] | 
16 | COc1ccc(CN[C@H](C)C(=O)O)cc1 | 0.14% [at 11.4 µM] | 
17 | CCn1nc(C)c(NC(=O)/C=C/c2cnn(C)c2C)c1C | -3.52% | 
18 | O=C(Nc1ccc(-c2cn3ccccc3n2)cc1)c1cc(Br)ccc1O | -18.7% [at 11.4 µM] | 
19 | O=c1oc2cc(Oc3ccc(C(F)(F)F)cc3[N+](=O)[O-])ccc2c2c1CCCC2 | -23.2% | 
20 | COC(=O)C/C=C\[C@H](C)[C@H](CO)NS(=O)(=O)c1ccc(C)cc1 | -5.02% [at 11.4 µM] | 
21 | COCCNc1ccnc(-c2ccccc2CN(C)C)n1 | -19.7% | 
22 | CCc1cc(C(=O)NNC(=S)NCC2CCCO2)cs1 (stereo unspecified) | -21.7% | 
23 | CC(C)CN1CCC2(CC1)CCN(C(=O)c1cc(C(F)(F)F)cc(C(F)(F)F)c1)CC2 | 24.6% | 
24 | COCCn1nc2cc(C(=O)NCC34CC5CC(CC(C5)C3)C4)ccc2c1OC | -1.55% [at 2.29 µM] | 

Row | Compound | activity, negative = inhibition | AC50
25 | FC(F)(F)c1ccccc1-c1ccc2ncnc(NC3CC3)c2c1 |  | 1.58 µM (active)
26 | CCN1CCN(c2cc(=O)n(-c3cc(Cl)ccc3C)c(=O)[nH]2)CC1 | 6.28% | 
27 | NNC(=O)[C@@H](O)[C@H](O)[C@H](O)CO | 0.183% [at 11.4 µM] | 
28 | Oc1ccccc1CNn1cnnc1 | -12.2% | 
29 | Cn1c(=O)c2[nH]c(SCc3ccccn3)nc2n(C)c1=S |  | 3.98 µM (active)
30 | CC(=O)N(C)c1nnc(-c2cnccn2)s1 | -0.972% | 
31 | Cc1cnc(CNc2ncncc2-c2ccc3c(c2)OCO3)cn1 |  | 1.58 µM (active)
32 | O=C(c1ccco1)N1CCC2(CCCN(Cc3ccncc3)C2)CC1 |  | 5.01 µM (active)
33 | O=C1C[C@@H](O)[C@@H](O)[C@H]2[C@@H]3C(=O)N(C[C@@H]4CCCO4)C(=O)[C@@H]3CC[C@H]12 | 9.5% [at 11.4 µM] and -5.79% [at 11.4 µM] | 
34 | CN1CCN(c2ncncc2-c2ccccc2Cl)CC1 |  | 1.58 µM (active)
35 | COC(=O)N[C@H](c1ccccc1)[C@@]1(C)C[C@@H]1[C@@H](C)C(=O)Nc1ccc2ccccc2c1 |  | 0.2 µM (active)
36 | O=C(CCN1CCCCC1)c1csc2ccccc12 | -13.8% [at 11.4 µM] | 
37 | CCOC(=O)c1c(C)nc2c(c1-c1ccccc1)C(=O)CC(C)(C)C2 | -29.8% | 
38 | Cc1cccc(N2CCN(C(=O)CCCn3c(=S)[nH]c4cc5c(cc4c3=O)OCO5)CC2)c1C |  | 0.794 µM (active)
39 | COC(=O)[C@@]1(Cc2ccc(F)cc2)[C@H]2c3cc(C(=O)N(C)C)n(Cc4ccc(C)c(F)c4F)c3C[C@H]2CN1C(=O)c1ccccc1 |  | 0.794 µM (active)
40 | O=C(O)C[C@H](Cc1ccccc1)C(=O)O | -6.62% [at 11.4 µM] | 
41 | CN(C)CCCNc1ncnc2nc[nH]c12 | -8.34% [at 11.4 µM] | 
42 | O=C(c1cnccn1)N1CCC[C@@]2(CCN(c3ccccn3)C2)C1 |  | 10 µM (active)
43 | Cc1cc(C)c(-c2noc(C(=O)OC(C)(C)C)c2C(=O)OC(C)(C)C)c(C)c1 | -8.97% [at 2.29 µM] | 
44 | C#CCCCO/N=C1/C[C@@H](O)[C@@H](O)[C@@H]2[C@H]3C(=O)N(c4ccc(F)cc4F)C(=O)[C@@H]3CC[C@@H]12 |  | 3.16 µM (active)
45 | Cc1ccc(NC(=O)c2cc([N+](=O)[O-])ccc2NCc2cccnc2)cc1Cl |  | 3.98 µM (active)
46 | CC(=O)N1CCC(=O)N(C(C)C)c2ccccc21 | 7.06% | 
47 | Cc1ccc(N2C(=O)CC(c3ccsc3)C3=C2CC(C)(C)CC3=O)cc1 (stereo unspecified) |  | 2.24 µM (active)
48 | O=C(O)CCNc1ncnc2nc[nH]c12 | -0.12% [at 11.4 µM] | 

Row | Compound | activity, negative = inhibition | AC50
49 | CS(=O)(=O)Nc1cccc(-c2cncnc2NCc2ccccc2)c1 |  | 0.631 µM (active)
50 | COc1ccc(/C=N/NC(=O)c2cc(-c3ccc(C)cc3C)nc3ccccc23)cc1COC(C)=O | 14.1% [at 0.457 µM] | 
51 | COc1cccc(-c2nnc3sc(-c4ccc(C)cc4)nn23)c1 |  | 7.94 µM (active)
52 | CCOC(=O)C1=C(C)C(c2ccccc2OC)NC(=S)N1 (stereo unspecified) | -19.1% [at 2.29 µM] | 
53 | CN(CCc1ccccn1)Cc1ccc(Cl)cc1Cl |  | 7.94 µM (active)
54 | CN(C)c1ncc2nc(-c3ccccc3)c(=O)n(C)c2n1 | -29.7% | 
55 | COc1cccc(-c2cc(NCc3ccccc3)ncn2)c1 |  | 25.1 µM (active)
56 | COc1ccc(NC(=O)c2ncn[nH]2)cc1 | -23.5% | 
57 | CCCCCC(=O)Nc1cccc(-c2nc3ncccc3o2)c1 |  | 15.8 µM (active)
58 | CCOc1ccc(N2C(=O)CS/C2=N/NC(=O)COc2ccc3ccccc3c2)cc1 |  | 0.891 µM (active)
59 | Cc1ccccc1NC(=O)CSc1nc(N2CCCCC2)nc(N2CCCCC2)n1 |  | 2 µM (active)
60 | Clc1ccc(-c2ccnc(Oc3cc(Cl)ccc3Cl)n2)cc1 | -6.59% | 
61 | O=C1Nc2cc(C(=O)N3CCOCC3)ccc2SC1N1CCOCC1 (stereo unspecified) | 17.3% | 
62 | CCCn1nnnc1NC(=O)c1ccc(C)cc1Cl | -5.2% | 
63 | NC(=O)c1ccccc1-c1nc(-n2ccnc2)c2ccccc2n1 |  | 3.98 µM (active)
64 | Nc1nnc(SCCOc2cccc(Br)c2)s1 |  | 12.6 µM (active)
65 | O=C(Cc1c[nH]c2ccccc12)OCC(=O)c1ccccc1 |  | 22.4 µM (active)
66 | Cc1cc(O)c(C(C)C)cc1CN1CCCCC1 | -7.75% [at 11.4 µM] | 
67 | CNc1ncncc1-c1ccccc1C(F)(F)F |  | 0.794 µM (active)
68 | CCOc1ccc(CCNC(=O)C2CCN(S(=O)(=O)CC)CC2)cc1OCC |  | 7.08 µM (active)
69 | Nc1ccc(Oc2ccc3nc(-c4ccccc4)c(-c4ccc([N+](=O)[O-])cc4)nc3c2)cc1 |  | 3.55 µM (active)
70 | O=C(Cn1cc(C(=O)c2ccco2)c2ccccc21)NCc1ccco1 |  | 25.1 µM (active)
71 | CCCC(=O)Nc1c2c(nn1-c1ccc(C)cc1C)CSC2 |  | 7.08 µM (active)
72 | Cc1cc(C)c(C#N)c(SCS(=O)c2ccc(C(C)(C)C)cc2)n1 (stereo unspecified) |  | 7.94 µM (active)

Row | Compound | activity, negative = inhibition | AC50
73 | COc1ccc(Br)c2c1C[C@H](C(=O)O)CC2 | -12.7% [at 11.4 µM] | 
74 | Cc1ccc(S(=O)(=O)N/N=C/c2ccc(OC3CSC3)cc2)cc1 | -21.9% [at 2.29 µM] | 
75 | O=C(N/N=C/c1ccncc1)c1cc2c(ccc3ccccc32)o1 |  | 1.41 µM (active)
76 | N#Cc1ccccc1NC(=O)Nc1cccs1 | -12.3% | 
77 | CCOC(=O)C1CCN(C(=O)c2ccccc2NC(C)=O)CC1 | -0.79% | 
78 | O=C(c1cnccn1)N1CCC[C@@]2(CCN(Cc3nccs3)C2)C1 |  | 15.8 µM (active)
79 | O=C(O)C1=CCCNC1 |  | inactive
80 | CSc1nc(N)nc(SCC(=O)Nc2ccc(Cl)cc2)c1C#N | 6.12% | 
81 | CC(O)(CS(=O)(=O)Cc1ccccc1Cl)C(=O)Nc1cccc(C(F)(F)F)c1 (stereo unspecified) |  | 2.51 µM (active)
82 | CC(=O)N(C[C@@H](C)C(=O)O)c1c(I)cc(I)c(N)c1I | -6.88% [at 25.6 µM] | 
83 | Cc1sc2nc(C3CC3)nc(SCC(=O)N3CC(=O)Nc4ccccc43)c2c1C |  | 2.24 µM (active)
84 | Cc1ccsc1/C=N/Nc1nc(Cl)c(Cl)cc1Cl | -21% [at 2.29 µM] | 
85 | N#Cc1cc(-c2ccc(Cl)cc2)cnc1Sc1ccccc1 | -8.46% | 
86 | Cn1cccc1C(=O)N1CCC[C@@]2(CCN(c3ccccc3)C2)C1 |  | 10 µM (active)
87 | CC1(C)[C@@H]2CC[C@]1(C)[C@@H](OC(=O)/C=C\c1ccccc1)C2 | -9.57% [at 11.4 µM] | 
88 | COc1ccc(CNc2ncnc3ccc(-c4ccc(N(C)C)cc4)cc23)c(OC)c1 |  | 3.98 µM (active)
89 | O=C(CSc1nnnn1C1CCCC1)Nc1ccc(F)cc1 |  | 14.1 µM (active)
90 | COc1ccc(C2/C(=C(/O)c3ccccc3)C(=O)C(=O)N2c2ccccn2)c(OC)c1 (stereo unspecified) | 1.16% [at 2.29 µM] | 
91 | CC(C)(C)OC(=O)NCCc1nnc(SCC(=O)Nc2cccc(Cl)c2)o1 |  | 11.2 µM (active)
92 | O=C1C[C@H]2C(=O)[C@@H]1[C@@H](C(=O)O)[C@H]2C(=O)O | -3.12% [at 11.4 µM] | 
93 | CO/N=C\[C@@H](OC)[C@H](C)/C=C\CC(=O)OC | -11.6% [at 11.4 µM] | 
94 | CN1[C@@H](CC(=O)c2ccccc2)CCC[C@@H]1C[C@@H](O)c1ccccc1 | -4.36% | 
95 | Cn1c(/C=N/NC(=O)c2ccccc2Br)nc2ccccc21 |  | 10 µM (active)
96 | N#Cc1cccc(-c2cncnc2NCc2ccccc2)c1 |  | 1.26 µM (active)
